Experimental data as given in PubChem BioAssay AID1220 (Sanford-Burnham Center for Chemical Genomics, 2008).
About 1,300 (0.68%) of roughly 190,000 compounds were called active. Many of the other results were omitted from the sample, so actives are more common in it than they were. Unmarked numbers belong to inactive results. Rule as the data show it: active = inhibition above about 50%; inactive = the rest.

The molecules below were run against Mannose-6-phosphate isomerase (Homo sapiens) (UniProt P34949) (assay: MPI inhibition at elevated mannose 6-phosphate – biochemical, fluorescence intensity, high mannose 6-phosphate, primary screen (AID 1220)). Details: recombinant PMI enzyme, coupled fluorescence intensity; at 20 µM; stronger effect = higher value.
Mannose-6-phosphate isomerase (Homo sapiens), sequence (P34949 whole entry, looked up): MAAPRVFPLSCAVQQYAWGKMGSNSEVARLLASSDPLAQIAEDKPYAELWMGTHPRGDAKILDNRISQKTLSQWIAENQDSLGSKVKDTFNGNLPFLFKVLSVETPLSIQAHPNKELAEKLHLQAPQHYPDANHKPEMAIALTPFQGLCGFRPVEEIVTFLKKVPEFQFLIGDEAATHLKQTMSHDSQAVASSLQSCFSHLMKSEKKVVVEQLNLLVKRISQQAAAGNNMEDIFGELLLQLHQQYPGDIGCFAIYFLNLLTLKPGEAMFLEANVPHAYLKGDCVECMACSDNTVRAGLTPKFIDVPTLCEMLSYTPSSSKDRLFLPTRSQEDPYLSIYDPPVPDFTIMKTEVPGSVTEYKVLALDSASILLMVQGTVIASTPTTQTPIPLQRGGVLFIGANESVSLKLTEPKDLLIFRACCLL
With `Cc1ccc(NC(=S)/C(=C(\[O-])c2ccc(Cl)s2)[n+]2cccc(CO)c2)cc1C` the inhibition was 10.4%. Work on `Cn1c(=O)c2c(-c3ccc(C(C)(C)C)cc3)n(N3CCOCC3)cc2n(C)c1=O` yielded an inhibition of -3.7%. For `C[C@@H]1O[C@@H](OC[C@H]2O[C@@H](Oc3c(-c4ccc(O)c(O)c4)oc4cc(O)cc(O)c4c3=O)[C@H](O)[C@@H](O)[C@@H]2O)[C@H](O)[C@H](O)[C@H]1O`, the inhibition was 18.4%. Molecule `COc1ccccc1-n1c(CNC(=O)c2cccc([N+](=O)[O-])c2C)n[nH]c1=S` has an inhibition of -7.8%. With `COc1cccc(CNc2ccc(F)c(Cl)c2)c1OC` the inhibition was -11%. `COc1ccccc1CNC(=O)C1CCC(CNc2c(N3CCOCC3)c(=O)c2=O)CC1` (stereo not drawn) was tested, and the inhibition was 16.7%. With `CSc1ccccc1NC(=O)CO/N=C(\C)c1cc2ccccc2o1` the inhibition was 14.6%. In the case of `Cc1sc2nc3c(SC(C)C(=O)O)cc(C(=O)c4ccccc4O)cn3c(=O)c2c1C` (stereo not drawn), the inhibition is reported as 69% (active). Work on `COc1ccc(C(C(=O)NC2CCCC2)N(Cc2ccccc2)C(=O)c2nsc(Cl)c2Cl)cc1` (stereo not drawn) yielded an inhibition of 21.1%. `COc1ccc(NC(=O)c2cccc(S(=O)(=O)N3CCOCC3)c2)cn1` showed an inhibition of -1.9%. For `C#CCNC(=O)C1=C[C@@H](c2cn(C(C)=O)c3ccccc23)C[C@@H](OCCCCO)O1`, the inhibition was 22.9%. With `Cc1ccc(-c2ccc(=O)n(CC(=O)NCCCN3CCCCC3C)n2)cc1` (stereo not drawn) the inhibition was 12.3%. In the case of `COc1cc(CN2CCCC(C(=O)c3ccc4c5c(cccc35)CC4)C2)cc(OC)c1O` (stereo not drawn), the inhibition is reported as 74.7% (active). `Nc1nc(SCC(=O)NCCOCCO)nc2sc3c(c12)CCCC3` gave an inhibition of 2.8%. With `Cc1c(Nc2ncnc3nc[nH]c23)c(=O)n(-c2ccccc2)n1C` the inhibition was 1.1%. In the case of `COc1ccccc1C(=O)Nc1nc(N)n(-c2ccccc2)n1`, the inhibition is reported as -3.7%. In the case of `O=C(CN1N=C(c2ccccc2)CCC1=O)NCc1cccs1`, the inhibition is reported as 6.5%. `CCOc1cc(C(N)=O)cc(Cl)c1OCC` showed an inhibition of 1.7%. `CCN(CC)S(=O)(=O)c1cccc(NC(=O)COC(=O)c2cc(=O)c3ccccc3o2)c1` was tested, and the inhibition was 9.7%. In the case of `COc1cc(C2CC(=O)N3CN(Cc4ccco4)CSC3=C2C#N)ccc1OCc1ccccc1` (stereo not drawn), the inhibition is reported as 74.4% (active). In the case of `CC(=O)c1cccc(NC(=O)CN2C(=S)NC(C)(C)CC2C)c1` (stereo not drawn), the inhibition is reported as -1.5%. For `O=C1C(=Cc2ccco2)C(=O)c2ccccc21`, the inhibition was -11.7%. For `CC1CCN(CC(=O)Nc2sc3c(c2C#N)CCC3)CC1`, the inhibition was -6.5%. Work on `Oc1ccc(NCc2ccccc2OCc2ccccc2F)cc1` yielded an inhibition of 25%. `O=C(COC(=O)c1cccs1)Nc1cc(S(=O)(=O)N2CCOCC2)ccc1Cl` gave an inhibition of -2.3%. Work on `COc1cc(C(=O)O/N=C(\N)c2ccncc2)cc(OC)c1OC` yielded an inhibition of -11.7%. For `N#C/C(=C1/CCCCCN1)c1nnc2n1CCCCC2`, the inhibition was -3.4%. `CCN=c1scc(C)n1/N=C/c1ccsc1` was tested, and the inhibition was 2.6%.
